The source made the active and inactive calls.

A short description of experiment [1]: compounds binding Alexa647 anti-His antibody – biochemical, small-molecule microarray, 635 nm fluorescence, artefact control for SMM control protein annotation, primary screen (AID 1128).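 Note: score merges feature fluorescence with signal-to-noise for each printed compound spot.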 To be noted: higher = more signal.
In experiment [2] the test system is Human papillomavirus type 1a E7 protein (residues 1-88). Kind of experiment: HPV1a E7 small-molecule binders, primary screen, biochemical, small-molecule microarray, residues 1-88, 635 nm (AID 1129). To be noted: small-molecule microarray binding, fluorescence 635 nm; higher = more signal.
In experiment [3] the target is Focal adhesion kinase 1 (Homo sapiens) (UniProt Q05397). Kind of experiment: PTK2 protein binding on printed compound slides – biochemical, small-molecule microarray, 635/667 nm fluorescence, BSA, DTT, primary screen (AID 1130).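 Note: composite of spot emission at 667 nm and signal to noise over triplicate slides.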 The conditions noted are these: 635 nm fluorescence, higher = more signal.
Focal adhesion kinase 1 (Homo sapiens), sequence (Q05397 whole entry, looked up): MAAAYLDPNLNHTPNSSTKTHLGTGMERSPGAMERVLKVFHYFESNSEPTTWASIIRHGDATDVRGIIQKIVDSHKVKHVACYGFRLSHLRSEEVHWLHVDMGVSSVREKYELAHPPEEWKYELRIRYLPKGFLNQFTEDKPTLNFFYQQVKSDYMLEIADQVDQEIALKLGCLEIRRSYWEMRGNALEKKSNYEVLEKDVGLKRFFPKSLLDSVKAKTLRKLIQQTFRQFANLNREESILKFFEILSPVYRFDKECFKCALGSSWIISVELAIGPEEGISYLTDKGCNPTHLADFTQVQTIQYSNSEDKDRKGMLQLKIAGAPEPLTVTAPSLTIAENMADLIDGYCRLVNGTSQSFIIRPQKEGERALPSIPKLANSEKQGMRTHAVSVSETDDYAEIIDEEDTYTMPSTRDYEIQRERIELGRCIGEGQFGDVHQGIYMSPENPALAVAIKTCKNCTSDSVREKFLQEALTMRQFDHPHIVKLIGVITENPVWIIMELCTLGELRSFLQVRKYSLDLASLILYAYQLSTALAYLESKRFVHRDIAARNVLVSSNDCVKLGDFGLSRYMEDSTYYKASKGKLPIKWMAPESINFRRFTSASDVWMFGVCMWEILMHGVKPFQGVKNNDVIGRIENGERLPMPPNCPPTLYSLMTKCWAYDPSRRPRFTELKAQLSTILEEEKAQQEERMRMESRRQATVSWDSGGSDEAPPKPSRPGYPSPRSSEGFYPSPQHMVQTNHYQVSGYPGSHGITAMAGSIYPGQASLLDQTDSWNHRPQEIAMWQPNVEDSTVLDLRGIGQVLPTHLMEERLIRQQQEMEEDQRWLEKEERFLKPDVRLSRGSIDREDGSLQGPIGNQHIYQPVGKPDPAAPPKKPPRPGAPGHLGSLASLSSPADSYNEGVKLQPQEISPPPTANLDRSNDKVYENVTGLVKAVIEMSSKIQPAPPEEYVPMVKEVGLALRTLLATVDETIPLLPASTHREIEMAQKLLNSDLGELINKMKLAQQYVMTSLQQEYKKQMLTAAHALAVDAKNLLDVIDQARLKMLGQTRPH
Experiment [4] relates to Fibrinogen (Alexa647-labelled). Kind of experiment: Alexa647-fibrinogen binding to printed small molecules – biochemical, small-molecule microarray, 635/667 nm fluorescence, artefact control for SMM control-protein annotation, profiling panel (AID 1131).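 Note: z-score merges 667 nm fluorescence with per-spot signal-to-noise over triplicate slides.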 The conditions noted are these: fibrinogen-A647 binding fluorescence, higher = more signal.
Experiment [5] concerns the target Follistatin (Homo sapiens) (UniProt P19883). Kind of experiment: FST protein binding to printed compounds – biochemical, small-molecule microarray, 635/667 nm fluorescence, primary screen (AID 1132). To be noted: 635 nm fluorescence, higher = more signal.
Experiment [6] addresses Fibroblast growth factor 2 (Homo sapiens) (UniProt P09038). Kind of experiment: basic fibroblast growth factor binding to printed compounds – biochemical, small-molecule microarray, 635/667 nm fluorescence, primary screen (AID 1133). The conditions noted are these: FGF2, fluorescence 635/667, higher = more signal.
Experiment [7] in a line: JC-1 mitochondrial potential readout, lung cancer cells – cell-based, A549, JC-1 fluorescence, basal, 24 h, 100 nL, profiling panel (AID 1138).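 Note: A549 lung adenocarcinoma cells under basal conditions with no added stimulus; test concentration not given here.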 The conditions noted are these: higher = more signal.
For the next experiment, the system named is Lefty1. Kind of experiment: Lefty1 protein binding to printed compounds – biochemical, small-molecule microarray, 635/667 nm fluorescence, primary screen (AID 1139). To be noted: fluorescence 635/667, higher = more signal.
Experiment [8] relates to wheat germ agglutinin (Triticum aestivum), Alexa647-labelled. Kind of experiment: Alexa647-WGA lectin binding to printed small molecules – biochemical, small-molecule microarray, 635/667 nm fluorescence, artefact control for SMM control-protein annotation, profiling panel (AID 1140).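 Note: score merges 667 nm feature emission with signal to noise over triplicate slides.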 The conditions noted are these: WGA-A647 binding, 635 nm fluorescence, higher = more signal.

Experiment [9] concerns the target Luciferin 4-monooxygenase (Photinus pyralis) (UniProt P08659). Kind of experiment: inhibition of purified Photinus pyralis luciferase – biochemical, luminescence, purified enzyme, 2006 set, primary screen (AID 1141).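 Note: cell-free assay with purified firefly luciferase at 100 ng per well in PBS; test concentration not given here.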 The conditions noted are these: purified firefly luciferase, SteadyGlo luminescence, 30 min; higher = more signal, called active from +8 up or from −8 down.

Fibroblast growth factor 2 (Homo sapiens), sequence (P09038 whole entry, looked up): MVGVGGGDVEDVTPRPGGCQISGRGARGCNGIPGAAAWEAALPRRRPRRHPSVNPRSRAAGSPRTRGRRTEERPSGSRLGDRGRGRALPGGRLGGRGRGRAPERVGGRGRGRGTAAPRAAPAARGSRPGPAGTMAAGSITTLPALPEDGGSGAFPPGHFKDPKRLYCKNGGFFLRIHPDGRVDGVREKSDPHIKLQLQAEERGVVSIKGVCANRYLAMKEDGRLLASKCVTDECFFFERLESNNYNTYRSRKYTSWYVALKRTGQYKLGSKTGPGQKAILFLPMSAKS
Follistatin (Homo sapiens), sequence (P19883 whole entry, looked up): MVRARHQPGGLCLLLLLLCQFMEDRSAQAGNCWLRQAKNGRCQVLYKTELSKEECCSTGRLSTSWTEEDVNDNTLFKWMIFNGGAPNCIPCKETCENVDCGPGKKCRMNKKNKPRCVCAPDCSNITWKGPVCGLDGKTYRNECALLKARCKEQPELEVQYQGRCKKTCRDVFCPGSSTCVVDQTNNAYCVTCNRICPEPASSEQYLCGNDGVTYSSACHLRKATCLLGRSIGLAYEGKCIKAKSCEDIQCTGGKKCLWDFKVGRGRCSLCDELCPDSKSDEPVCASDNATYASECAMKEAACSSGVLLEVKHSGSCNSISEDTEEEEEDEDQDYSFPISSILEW
Luciferin 4-monooxygenase (Photinus pyralis), sequence (P08659 whole entry, looked up): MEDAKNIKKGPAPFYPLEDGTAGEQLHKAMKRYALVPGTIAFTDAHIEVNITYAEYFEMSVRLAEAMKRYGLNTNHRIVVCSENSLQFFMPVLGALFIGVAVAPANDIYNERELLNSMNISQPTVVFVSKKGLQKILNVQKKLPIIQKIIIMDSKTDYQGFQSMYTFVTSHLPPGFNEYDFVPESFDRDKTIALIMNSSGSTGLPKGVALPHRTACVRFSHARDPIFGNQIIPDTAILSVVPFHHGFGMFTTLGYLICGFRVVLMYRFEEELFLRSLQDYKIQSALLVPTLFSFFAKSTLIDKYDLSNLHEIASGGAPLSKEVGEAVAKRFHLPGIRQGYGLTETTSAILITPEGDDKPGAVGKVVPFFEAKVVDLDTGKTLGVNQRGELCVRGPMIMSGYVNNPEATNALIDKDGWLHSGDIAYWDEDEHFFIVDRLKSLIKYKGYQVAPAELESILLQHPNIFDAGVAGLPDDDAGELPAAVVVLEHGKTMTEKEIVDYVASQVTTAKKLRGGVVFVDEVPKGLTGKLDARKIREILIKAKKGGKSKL

Take `COCCOC(=O)N1C(=O)[C@@]2(c3cc(C#CCCO)ccc31)[C@H](C(=O)Nc1nc3ccccc3s1)[C@H]1C(=O)O[C@H](c3ccccc3)[C@H](c3ccccc3)N1[C@@H]2c1ccc(OCCO)cc1`: the composite z-score came to 0.738 in experiment [1]; 0.957 in [2]; 0.128 in experiment [3]; 0.944 in experiment [4]; 1.27 in experiment [5]; 1.65 in experiment [6]. For the same molecule, the figures for the composite z-score (with Lefty1; in experiment [8]) were 1.26 and 0.482, respectively. Further, the z-score was -2.4 in experiment [7] and -2.56 (inactive) in experiment [9].
In the case of `CN(C)C(=O)[C@@]1(Cc2ccccc2)N=C(c2ccc(OCCCO)cc2)O[C@H]1c1ccccc1N=[N+]=[N-]`, the composite z-score in experiment [1] is 2.01; in [2] it was 1.25; in experiment [3] it was 0.978; in experiment [4], 1.01; in experiment [5] it was 1.34; in experiment [6] it was 0.249. The composite z-score is 0.623 with Lefty1 and 0.382 in experiment [8]. The z-score in experiment [7] was -0.631; in experiment [9], -6.45 (inactive).
For the molecule `CCCC[C@@H]1C[C@H]1[C@@H](NC(=O)c1ccco1)c1ccc(Cl)cc1`, the composite z-score in [1] was 1.26; in [2], 1.2; in experiment [3], 0.998; in experiment [4], 0.939; in experiment [5] it was 0.0863; in experiment [6], -0.488. The results for the composite z-score (with Lefty1; in experiment [8]) were -0.406 and 1.21, respectively. Also, the z-score is 1.88 in [7] and 1.17 (inactive) in experiment [9].
`C=CCOC(=O)[C@@H]1[C@H]2C(=O)O[C@H](c3ccccc3)[C@H](c3ccccc3)N2[C@H](c2ccc(OCCOC(=O)[C@@H]3C[C@@H]4C(=O)N5CCC[C@H]5C(=O)N4[C@@H]3c3ccc(O)cc3)cc2)[C@@]12C(=O)Nc1ccc(I)cc12`: the composite z-score was 0.426 in [1]; 1.19 in [2]; 0.928 in experiment [3]; 0.837 in experiment [4]; 1.29 in [5]; 1.2 in experiment [6]. Also, the composite z-score in the experiment on Lefty1 was 0.793; in experiment [8], 0.635. Also, the z-score in experiment [7] is -1.58; in [9], -0.291 (inactive).
Consider `COc1ccc([C@H]2OC[C@@H]3CC4(CC=CC4)C(=O)N32)cc1`, for which the composite z-score is -0.648 in experiment [1]; 0.828 in experiment [2]; 0.282 in [3]; -0.163 in experiment [4]; 1.4 in experiment [5]; 0.848 in experiment [6]. Moreover, the composite z-score was 1.35 in the experiment with Lefty1 and -0.284 in experiment [8]. The z-score in experiment [7] was -0.661; in experiment [9], -0.573 (inactive).
As to `O=C1C2C=CC(C(O)C3CCCCC3)N(Nc3ccc([N+](=O)[O-])cc3)C2C(=O)N1c1ccccc1` (stereo not given), the composite z-score in experiment [1] was 3.32; in experiment [2] it was 1.21; in experiment [3], 0.539; in experiment [4] it was 0.959; in experiment [5], -0.647; in [6], -1.58. Moreover, the composite z-score with Lefty1 was -0.153; in [8], 0.823. The z-score was -1.72 in experiment [7] and 0.618 (inactive) in [9].
Regarding `COc1cc2c(cc1O)C=[N+](Cc1cccc(OC(F)(F)F)c1)CC2`, the composite z-score in experiment [1] was -0.131; in experiment [2], -0.566; in experiment [3], 0.185; in experiment [4], -0.636; in [5], 0.318; in experiment [6], -0.0744. In addition, the values for the composite z-score (in the experiment with Lefty1; in [8]) were -0.285 and 1.01, respectively. Also, the z-score in experiment [7] was 2; in [9] it was -0.847 (inactive).
As to `[N-]=[N+]=NCc1ccccc1C[C@@]1(C(=O)NCC(O)CO)N=C(c2ccc(OCCCO)cc2)O[C@@H]1c1ccccc1N=[N+]=[N-]` (stereo not given in full), the composite z-score in [1] came out at 2.41; in experiment [2], 1.22; in experiment [3], 1.22; in experiment [4] it was 0.962; in experiment [5], 1.38; in experiment [6], 1.58. Also, the values for the composite z-score (in the experiment on Lefty1; in [8]) were -0.709 and 1.15, respectively. For the same molecule, the z-score in experiment [7] is -0.043; in experiment [9], -3.13 (inactive).
Consider `CN1C(=O)C2C=CC(C(O)c3ccccc3)N(Nc3ccccc3)C2C1=O` (stereo not given), for which the composite z-score in experiment [1] was 0.75; in experiment [2], 0.717; in experiment [3], 0.61; in experiment [4], -0.022; in experiment [5], -1.07; in experiment [6], -1.39. Moreover, the composite z-score with Lefty1 is -0.279; in [8], 0.537. Further, the z-score is -0.419 in [7] and -0.315 (inactive) in [9].
Regarding `C#CCNC(=O)[C@H](Cc1ccccc1)NC(=O)CCC(=O)O`, the composite z-score is -1.08 in [1]; -0.912 in [2]; -0.318 in experiment [3]; -1.74 in [4]; -1.69 in experiment [5]; -0.246 in experiment [6]. Moreover, the composite z-score with Lefty1 is -0.804; in [8], -1.19. Further, the results for the z-score in experiment [7] and in [9] were -0.68 and 0.0223 (inactive), respectively.
Turning to `C[C@@]1([C@@H](NC(=O)c2ccccc2)c2ccc(-c3ccccc3)cc2)C[C@H]1C1CCCCC1`, the composite z-score was -1.28 in experiment [1]; -0.202 in experiment [2]; 0.327 in experiment [3]; -0.695 in experiment [4]; -0.548 in experiment [5]; -1 in experiment [6]. Also, the composite z-score is -0.848 in the experiment with Lefty1 and 0.519 in experiment [8]. Moreover, the z-score in [7] is -0.507; in experiment [9], 1.32 (inactive).
Take `COC(=O)c1c(CC[C@@H](CO)NC(=O)N[C@H](Cn2cc(Cc3ccccc3)nn2)C(C)C)oc(C(C)=O)c1C(=O)OC`: the composite z-score in [1] was 0.583; in experiment [2] it was 0.641; in experiment [3], -0.0225; in experiment [4], 0.519; in [5], 1.29; in experiment [6], 1.51. The results for the composite z-score (in the experiment on Lefty1; in [8]) were 1.24 and 0.261, respectively. Besides, the z-score is 0.0865 in experiment [7] and -0.0001 (inactive) in experiment [9].
In the case of `COC(=O)[C@@]1(Cc2ccccc2)[C@H]2c3cc(C(=O)N4CCCC4)n(Cc4nc5ccccc5[nH]4)c3C[C@H]2CN1C(=O)c1ccccc1`, the composite z-score in experiment [1] was 2.51; in [2], 1.24; in [3], 1.22; in [4], 0.656; in [5], 1.11; in [6], -0.297. The results for the composite z-score (in the experiment on Lefty1; in [8]) were -0.931 and 0.726, respectively. Also, the z-score in experiment [7] was 1.05; in experiment [9] it was 1.5 (inactive).

The record behind these values is PubChem BioAssay.
